A selection: hits, their analogues and other compounds. The true share with any hit is near 20%.
Pf growth 48h – P. falciparum growth inhibition at 48 hours (one generation). P. falciparum luciferase growth in erythrocytes, 48 h. 310,000 compounds, 5.9% hits. AID 504832. Potency, µM (series often up to 28.7 µM), for the others: top-dose activity change, negative = inhibition, usual class: inhibitors; note: potency is the fitted concentration of half-maximal effect; % is set by controls: 0 for no effect and ±100 for the full control effect
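Cell-based growth assay: transgenic P. falciparum expressing firefly luciferase, cultured in red cells within RPMI 1640 containing 0.5% w/v Albumax, 24 mM bicarbonate and gentamycin. A drop in luciferase activity indicates inhibition.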
Pf growth 96h – inhibits malaria parasite growth, 96 h | P. falciparum luciferase reporter growth, 96 h | Potency, µM (titrated, usually from 28.7 µM), for the others: top-dose activity change, negative = inhibition, usual class: inhibitors | 320,000 compounds, 6.9% hits; note: potency is the fitted concentration of half-maximal effect; % is set by controls: 0 for no effect and ±100 for the full control effect
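P. falciparum expressing integrated firefly luciferase grown in erythrocytes (2% hematocrit, 0.05% parasitemia final) with compounds for 96 hours at 37 C, 5% CO2. Growth inhibition read as loss of luminescence after adding luciferase detection reagent.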
Shiga inhibitor – inhibitors of Shiga toxin in Vero cells. Vero cells, Shiga toxin protein synthesis inhibition reporter. inhibition, % at 38.7 µM. 290,000 compounds, 9.2% hits; in the data active = inhibition mostly above about 28%, no sharp cut-off; inactive = mostly below about 43%; note: 0% is about no effect
Cycloheximide cs – counter-screen hit for Shiga toxin inhibitors, cycloheximide; cell reporter, cycloheximide protein synthesis inhibition counterscreen; max response, %; 300,000 compounds, 12% hits; in the data active = max response mostly above about 13%, no sharp cut-off; inactive = mostly below about 14%; note: read at 38.3 µM for the half of the compounds with a filed dose; 0% is about no effect
HCMV inh – inhibitors of human cytomegalovirus; 410,000 compounds, 4.5% hits; activity change, negative = inhibition, % at 57.5 µM; HFF cells, HCMV-luciferase reporter, 72 h; active compounds read low; AID 1259415; in the data active = activity change below about -60%; inconclusive = no clear call, values can overlap the other calls; inactive = above about -39%; note: % is set by controls: 0 for no effect and ±100 for the full control effect
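After 16 h attachment at 37C, HFF cells received test compound and HCMV-luciferase (1 PFU/cell); reporter luminescence read 72 h later, data normalized against buffer-only and known inhibitor Salinomycin.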
An asterisk follows results filed as active; ? = inconclusive; . = not tested or not shown; [ ] = another dose, or the depositor's remark. Unless noted, calls come from the whole dose curve; as a rule, active = well fitted inhibition curve with a large enough effect; inconclusive = small, poorly fitted or top-dose-only effect, or another doubt; inactive = no such curve, though single readings can be large or run the other way.

SMILES | Pf growth 48h | Pf growth 96h | Shiga inhibitor | Cycloheximide cs | HCMV inh
O=C(c1ccc(NS(=O)(=O)c2cccs2)cc1)N1CCOCC1 | 6% | 0% | -6 | -3 | -19
COc1cc(SC)ccc1C(=O)Nc1ccc(S(=O)(=O)Nc2nccc(C)n2)cc1 | . | . | . | . | 14
COc1cnn(-c2ccccc2)c(=O)c1SCc1ccc(Cl)cc1Cl | ? | ? | -5 | -5 | ?
CCOC(=O)N1CCC(NS(=O)(=O)c2ccc(C)c(Cl)c2)CC1 | ? | ? | -3 | -2 | -36
CCN=C1SC(CC(=O)NCCc2ccc(OC)c(OC)c2)C(=O)N1CC (stereo not drawn) | 3% | 5% | -13 | -5 | 91
CN(/N=C\c1ccc(O)c(O)c1)c1nc(-c2ccccc2)cc(-c2ccccc2)n1 | 10µM* | ? | 11 | 7 | 94
CSc1ccc(S(=O)(=O)NCC(=O)OCC(=O)N(C)CC(=O)Nc2ccccc2Cl)cc1[N+](=O)[O-] | -1% | 46% | . | . | -17
CCN(CC)C(=O)Oc1ccc2ccccc2c1Br | 188% | -13% | 76* | 25* | -89*
Cc1ccc(OCc2cc(C(=O)NCCn3cccn3)no2)cc1C | 19% | ? | 48* | 22 | 32
C[C@]12CCC3C(CCC4=CC(O)CC[C@@]43/C=N/O)C1(O)CCC2C1=CC(=O)OC1 (stereo partly drawn) | -11% | -13% | -12 | -6 | -96*
COc1ccc(NC(=O)CCCC(=O)c2ccccc2)c(OC)c1 | ? | ? | 21 | 16* | 40
O=C(c1ccccc1)n1ccc(-c2cnc(-c3ccccc3)s2)n1 | . | 454% | 97* | 40* | 56
COc1ccc(-c2cc(C(=O)Nc3ccccc3)on2)cc1 | 230% | 423% | 124* | 19* | 17
CCc1nnc(NC(=O)c2nc(Cl)ccc2Cl)s1 | 8% | -21% | -7 | 2 | -7
Cc1cc(NCCCn2ccnc2)n2nc(C)c(-c3ccc(Cl)cc3)c2n1 | . | 2% | 36 | 26* | -38
Cc1cccc(CC(=O)N2CC(=O)Nc3ccc(C)cc3C2c2ccc(F)cc2)c1 (stereo not drawn) | . | . | . | . | -12
Cc1ccc(-c2cc(C(=O)N3CCN(c4ccccc4O)CC3)c3ccccc3n2)o1 | ? | 13µM* | 66* | 35* | 29
Cc1cc(Nc2cc(Cl)nc(Sc3ccc(NC(=O)C4CC4)cc3)n2)n[nH]1 | . | . | . | . | 2
COc1ccc(/C=C2\Oc3ccccc3C2=O)cc1 | . | . | . | . | 147
Cc1ccc(NC(=S)NC2CC3CCC(C2)N3Cc2ccco2)cc1C (stereo not drawn) | ? | 12µM* | -7 | -1 | 8
C/C=C(\C)C(=O)N[C@@H](C)CN1C2=NC[C@H](C(C)C)N2C[C@H]1Cc1ccc(OC)cc1 | ? | 32% | -10 | -4 | 0
C[C@H]1[C@H](c2ccccc2)Oc2cccc(NCCc3ccccc3)c2S(=O)(=O)N1Cc1ccc(F)cc1 | . | . | . | . | 0
Cc1cccc(OCc2nnc(SCC(=O)c3cccs3)n2C)c1C | -23% | 8.3µM* | 39 | 21* | -2
O=C(CCC(=O)Nc1ccccc1Cl)NNC(=O)c1ccccc1[N+](=O)[O-] | 39% | 1% | -6 | -5 | -31
CC1=Nc2ccccc2/C1=C/c1c(O)n(C)c(=O)[nH]c1=O | -11% | 2% | . | -1 | 53
SMILES | Pf growth 48h | Pf growth 96h | Shiga inhibitor | Cycloheximide cs | HCMV inh
COc1ccc(N(C)S(=O)(=O)c2ccc3c(c2)oc(=O)n3C)cc1 | -10% | 7.4µM* | -3 | 1 | -6
CS(=O)(=O)N1CCc2cc(C(=O)Nc3ccc(C(F)(F)F)cc3)ccc21 | . | . | . | . | -63*
Brc1ccccc1-c1nc2c3ccccc3ncn2n1 | 332% | 294% | . | . | 67
O=[N+]([O-])c1ccc(C=Nc2ccc(Cl)c([N+](=O)[O-])c2)s1 | 2% | 23% | 43 | 6 | -99*
CCOc1ccc(CCNC(=O)CCn2c(=O)c3cccn3c3ccc(F)cc32)cc1 | . | . | . | . | -8
CC(O)[C@H]1CNC(=O)C(=O)N1CCC12CC3CC(CC(C3)C1)C2 (stereo partly drawn) | -19% | 11% | 2 | -13 | 3
COc1cccc(CCNC(=O)c2cc(COc3ccc(C)c(C)c3)on2)c1OC | . | . | . | . | 61
O=C(NN1CCOCC1)c1cccc(Br)c1 | . | . | . | . | 57
C1CCCN(C2CCNCC2)CC1 | 0% | ? | . | -4 | 44
O=C(Nc1cccc([N+](=O)[O-])c1)c1ccn[nH]1 | 247% | ? | 76* | 60* | -18
CN(C)S(=O)(=O)c1ccc(Cl)c(NC(=O)C2CCN(S(=O)(=O)c3cccs3)CC2)c1 | ? | ? | . | . | -66*
O=C(NCc1ccc(F)cc1)C(c1ccccc1)N(CC1CCCO1)C(=O)Cn1nnc2ccccc21 (stereo not drawn) | 8.3µM* | ? | -4 | -1 | -25
COc1ccc(OCCN(C)Cc2ccccc2)cc1 | 28% | -46% | 21 | 8 | -11
O=c1[nH]c(=S)n(C2CC2)c(O)c1/C=N/Nc1ccccc1 | -4% | 23% | 65* | 24* | -22
COc1cc(C(=O)Nc2nc(-c3cccs3)cs2)cc(OC)c1OC | 12µM* | 14%[5.75 µM] | -9 | 8 | 41
COC(=O)c1cc(=O)c2c(C)nc(C(Cl)(Cl)Cl)nc2[nH]1 | 355% | 126% | -1 | 1 | -100*
Cc1ccc(S(=O)(=O)N2CCN(C(=O)CCc3c[nH]c4ccccc34)CC2)c(C)c1 | ? | 7.4µM* | . | . | 3
Cc1ccc(SCC(=O)Nc2ccc(-c3nc4ccccc4[nH]3)cc2)cc1 | 12µM* | 41% | 52 | 13 | -34
CCCCN1C(=O)/C(=C\c2ccco2)C(=O)N(CCc2ccccc2)C1=O | -17% | 36% | -11 | 1 | 27
CCCCn1c(N)c(NCC(C)C)c(=O)[nH]c1=O | 15% | 12% | 2 | 0 | -91*
O=C(Nc1ccc(OC(F)F)cc1)c1cc[n+]([O-])cc1 | 14% | 21% | 24 | -4 | 14
COc1ccc(/C=C/C(=O)Nc2cccc(S(=O)(=O)N3CCCC3)c2)cc1OC | 13µM* | ? | 7 | 6 | ?
COc1cnn(-c2ccc(Br)cc2)c(=O)c1SCc1ccccc1 | 14% | 22% | 130* | 49* | 15
CCOc1cccc(-c2c(C(=O)N/N=C/c3ccc(Br)cc3)nnn2-c2nonc2N)c1 | ? | 2.6µM* | -2 | -4 | -33
COc1cccc(CNC(=O)c2ccc(NC(=O)C3CCCO3)cc2)c1 (stereo not drawn) | 16% | 74% | -5 | 1 | -1
CC(C)C(=O)Nc1ccc(C(=O)Nc2nnc(C(C)C)s2)cc1 | 47% | 0% | 44* | 31 | 14
CCc1ccc(-n2c(=O)c3sc4ccccc4c3n(CC(=O)NC3CCCCC3)c2=O)cc1 | . | . | . | . | 13
O=C1NCCN/C1=C\C(=O)c1ccc(F)cc1 | 86% | 66% | 69* | 35* | 43

Compound activity: PubChem BioAssay, National Center for Advancing Translational Sciences (NCATS)
